Screening results deposited in PubChem by several laboratories.
Lmaj promast: Leishmania major promastigote growth inhibition, primary screen. Leishmania major promastigotes, resazurin fluorescence viability. inhibition, % at 10 µM. hit rate 9% among 200,000. AID 1063, 2008; in the data active means inhibition above about 50%;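 further: promastigotes grown with compound for 44 hours at 28 °C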
PTEN del growth: growth suppression of PTEN-null HCT116, primary screen, cell-based, CellTiter-Glo. hit rate 1.2% among 140,000. HCT116 PTEN-null viability, 60 h; hits give low values. viability, % at 10 µM. AID 827, 2007;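 active means viability at or below a set limit, 4 SD under the median of all tested compounds, cut at about 3.7% in these data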;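 further: PTEN knockout HCT116 line with beta catenin targeted HCT116 as companion control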
bCat KO growth: primary screen for growth suppressors in beta-catenin knockout HCT116 cells (colon tumor, human); viability, % at 10 µM; HCT116 beta-catenin knockout viability, CellTiter-Glo, 60 h; hits give low values; hit rate 1.5% among 140,000;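 active means viability at or under a set limit, the compound median less 4 SD, cut at about 6% in these data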
ROMK primary: ROMK potassium channel modulators, primary screen, cell-based, thallium flux, MLSMR library; Tet-inducible ROMK, thallium flux fluorescence; actives lie on both sides; B-score at 10 µM; hit rate 2% among 130,000;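 active means signal ratio slope over the read window, or its plate-corrected B-score, at least 3 SD from the plate mean, either direction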;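 further: B-score of the F/F0 ratio slope over 7 to 12 s after thallium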
Target sequence (P48048 whole entry, looked up): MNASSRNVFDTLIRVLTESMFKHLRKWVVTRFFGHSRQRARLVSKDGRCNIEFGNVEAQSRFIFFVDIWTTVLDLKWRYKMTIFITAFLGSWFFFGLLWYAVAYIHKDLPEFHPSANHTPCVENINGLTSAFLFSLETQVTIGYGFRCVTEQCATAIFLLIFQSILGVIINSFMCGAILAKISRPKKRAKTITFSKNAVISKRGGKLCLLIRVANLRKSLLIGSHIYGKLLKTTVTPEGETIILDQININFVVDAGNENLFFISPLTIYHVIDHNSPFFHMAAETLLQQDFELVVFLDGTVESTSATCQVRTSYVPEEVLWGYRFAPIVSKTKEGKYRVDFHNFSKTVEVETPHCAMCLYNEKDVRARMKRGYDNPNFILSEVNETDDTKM
p97 inhibitor: inhibitors of human p97 ATPase, primary screen, biochemical; inhibition, % at 8 µM; recombinant p97 ATPase, Kinase-Glo ATP luminescence, 3 h; hit rate 0.42% among 220,000; in the data active means inhibition above about 15%
INS promoter inh: inhibitors of insulin promoter-driven GFP, primary screen, imaging, TRM-6 cells (human fetal islet line), eGFP reporter, cell count. reporter expression induced with tamoxifen. inhibition, % at 2 µM. hit rate 0.9% among 130,000;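 active means inhibition above the mean plus 3 SD, with well images judged a real hit on visual review, cut at about 60% in these data, passing the limit was not always enough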
Of the large screens only hits and unclear results are named; the others gave an inactive call. In the library only some 10% were active in any assay of this set; here they are far more common.

CSc1nc(NCc2ccco2)c2ccccc2n1	Lmaj promast 70
Cc1c(CCOC(=O)C23CC4CC(CC(C4)C2)C3)sc[n+]1Cc1ccccc1	Lmaj promast 98.5 (no result: ROMK primary)
COc1ccc(CNC(=O)C(c2ccc(C)o2)N(Cc2cccs2)C(=O)Cc2cccs2)cc1 (centres undefined)	Lmaj promast 86.9 (no result: ROMK primary)
O=C(CCn1ccc2ccccc21)Nc1ccc(N2CCOCC2)cc1	none (no result: ROMK primary, INS promoter inh)
CCn1c(=O)c(C(=O)CN2CCN(S(=O)(=O)c3ccc(C)cc3C)CC2)c(N)n(Cc2ccccc2)c1=O	Lmaj promast 58
O=C(NC1CCCC1)C(c1ccsc1)N(Cc1ccccc1)C(=O)Cc1cccs1 (centres undefined)	none (no result: ROMK primary)
COc1ccc(/C=C2/C(=O)N(c3nc4ccccc4s3)N=C2CSc2ccc(Cl)cc2)cc1	Lmaj promast 100
C=CC[n+]1ccc(/C=C2\C=Cc3cc(C)ccc3N2CC)c2ccccc21	Lmaj promast 100.5 (no result: PTEN del growth, bCat KO growth, INS promoter inh)
N#Cc1c(-c2ccccc2F)cc(-c2cccnc2)nc1N	Lmaj promast 71
Cc1ccc2[nH]c(=O)c(CN(CCCN(C)C)C(=S)NCCc3ccccc3)cc2c1	Lmaj promast 75.7 (no result: PTEN del growth, bCat KO growth, INS promoter inh)
CCCCNCCOc1ccccc1-c1ccccc1	Lmaj promast 97
COC(=O)C1(c2ccccc2)NC(c2ccc(O)cc2)C2C(=O)N(c3ccc4c(c3)OCO4)C(=O)C21 (centres undefined)	none (no result: Lmaj promast, PTEN del growth, bCat KO growth, ROMK primary, INS promoter inh)
Cc1nc2ccc(Cl)cc2c(-c2ccccc2Cl)c1CC(=O)O	none
CN(CCCN1CCOCC1)Cc1nc(-c2ccccc2)no1	Lmaj promast 78 (no result: PTEN del growth, bCat KO growth)
CCOC(=O)C1=C(C)NC(C)=C(C(=O)OCC)C1C	none
COc1ccc(CCNC(=O)Cn2ccc3c(OC)cccc3c2=O)cc1OC	none (no result: Lmaj promast, PTEN del growth, bCat KO growth, ROMK primary, INS promoter inh)
CN(c1ccccc1)c1nc(N2CCCC2)nc(-n2ccnc2)n1	Lmaj promast 95
Cc1c(CCOC(=O)C23CC4(C)CC(C)(CC(C)(C4)C2)C3)sc[n+]1CC(=O)c1ccccc1	none (no result: PTEN del growth, bCat KO growth)
Cc1ccccc1OCCCCCNCCO	Lmaj promast 62
CC(C)CCN1CCN(Cc2ccon2)CC1CCO (centres undefined)	none (no result: PTEN del growth, bCat KO growth, INS promoter inh)
Cc1cc2[nH]c3c(c[n+](C)c4ccccc34)c2cc1C	Lmaj promast 100 (no result: PTEN del growth, bCat KO growth, INS promoter inh)
Fc1cccc(CN2CCN(C(=S)NCCc3ccccc3)CC2)c1	none (no result: PTEN del growth, bCat KO growth)
CC1CC(=O)C=C(O)C1C(=O)OC(C)(C)C (centres undefined)	none (no result: ROMK primary)
COC(=O)c1cc2c(ccn2-c2ccc(F)cc2)n1Cc1ccc(OC)cc1	Lmaj promast 99
O=C1CCCc2oc3c(cc(NS(=O)(=O)c4ccc5c6c(cccc46)C(=O)N5)c4ccccc43)c21	none (no result: Lmaj promast, PTEN del growth, bCat KO growth, ROMK primary, INS promoter inh)
Cc1ccc(OCC(=O)N/N=C/c2cc([N+](=O)[O-])ccc2N2CCCCC2)cc1	Lmaj promast 96 (no result: ROMK primary)
CCC1CCCCN1CCCNC(=O)c1cn(CC)c2ccc(S(=O)(=O)N3CCc4ccccc4C3)cc2c1=O (centres undefined)	Lmaj promast 98 (no result: PTEN del growth, bCat KO growth)
O=C(Nc1ccc(-c2noc(COc3ccccc3Cl)n2)cc1)c1ccco1	none (no result: ROMK primary)
Cc1ccccc1OC(=O)n1c(=S)oc2cc(Cl)ccc21	none
O=C(Nc1ccccc1N1CCCC1)c1cc2ccccc2o1	none (no result: ROMK primary)
O=C(COc1ccc(S(=O)(=O)N2CCOCC2)cc1)Nc1ccc(Cl)c(C(F)(F)F)c1	none (no result: ROMK primary)
C/C(=N/Nc1cc(-c2ccccc2)nc(-c2ccccc2)n1)c1ccc(O)cc1	Lmaj promast 89
CSCCC(NS(=O)(=O)c1ccc(Cl)cc1)C(=O)OCc1cccc(Cl)c1 (centres undefined)	Lmaj promast 97 (no result: ROMK primary)
O=C(/C=C/c1ccc(O)cc1)c1ccc(NC2=C(N3CCCCC3)C(=O)c3ccccc3C2=O)cc1	Lmaj promast 99 (no result: INS promoter inh)
CCOC(=S)SCC(=O)N1CCc2cc(OC)ccc2C1C1C(=O)CCCC1=O (centres undefined)	none (no result: ROMK primary, INS promoter inh)
CN(C)CCOCCOc1ccccc1-c1ccccc1	Lmaj promast 81 (no result: ROMK primary)
O=C(NC1CCCC1)C(c1cccnc1)N(CCc1ccccc1)C(=O)c1ccco1 (centres undefined)	none (no result: PTEN del growth, bCat KO growth, INS promoter inh)
Cc1ccc(C(=O)/C=C/c2ccccc2)o1	Lmaj promast 83, bCat KO growth 5.9
O=C(Nc1nc(-c2ccccc2)c(-c2ccccc2)s1)c1ccc(S(=O)(=O)N2CCCCC2)cc1	Lmaj promast 99 (no result: ROMK primary)
COc1ccc(C2CC(=O)c3c(ccc4ccccc34)N2)cc1OC (centres undefined)	Lmaj promast 100 (no result: INS promoter inh)
CCCCN1C(=O)/C(=C/C=C2/CC(C)(C)CN2C)SC1=S	Lmaj promast 59 (no result: ROMK primary)
Cc1cccc(C)c1OCCOCCN1CCN(C)CC1	none (no result: ROMK primary)
CCC(C)NCCCCOc1ccc(Cl)cc1C (centres undefined)	Lmaj promast 97
COc1ccc(NS(=O)(=O)c2ccc(NC(=S)NC(=O)c3ccc(Br)cc3)cc2)nn1	Lmaj promast 84.7
COc1ccc(-c2cc(C(F)(F)F)n3nc(C(=O)NCc4ccco4)cc3n2)cc1	none (no result: ROMK primary, INS promoter inh)
Cc1ccc2[nH]c(=O)c(CN(CCCN(C)C)C(=O)Nc3ccc(Cl)cc3)cc2c1	Lmaj promast 90.2
COC(=O)c1ccc(Oc2nc(C(N)=O)cc(-c3ccccc3)n2)cc1	INS promoter inh 61
O=C(COC(=O)CCSc1ccc(Cl)cc1)NCc1ccccc1	Lmaj promast 60
CCC(C)NCCCOc1cc(Cl)ccc1Cl (centres undefined)	Lmaj promast 100
CCc1cccc(C)c1NC(=O)COC(=O)c1c2c(nc3ccccc13)/C(=C\c1cccs1)CCC2	none (no result: ROMK primary)
Cc1ccc(NC2=C(N3CCCCC3)C(=O)c3ccccc3C2=O)cc1	Lmaj promast 97 (no result: ROMK primary)
CCOc1cc(/C=N/NS(=O)(=O)c2ccccc2)ccc1OS(=O)(=O)c1ccc(C)cc1	none
CCOC(=O)c1ccc(NC(=O)N2CCN(CCc3ccccc3)CC2)cc1	Lmaj promast 64 (no result: ROMK primary)
CC(C)CN1CCC(CNC(=O)CCc2nnc(Cc3c[nH]c4ccccc34)o2)CC1	none (no result: PTEN del growth, bCat KO growth)
CCCCCCC1CC(CSc2ncn[nH]2)OC1=O (centres undefined)	none (no result: INS promoter inh)
O=C1N=C(C=c2ccc(=Cc3[nH]c(=O)[nH]c3O)cc2)C(=O)N1	none (no result: Lmaj promast, PTEN del growth, bCat KO growth, ROMK primary, INS promoter inh)
O=C(O)c1cccnc1SC1CC(=O)N(c2ccc(OC(F)F)cc2)C1=O (centres undefined)	none (no result: Lmaj promast, PTEN del growth, bCat KO growth, ROMK primary, INS promoter inh)
CCOC(=O)c1cc(-c2cccc(C(F)(F)F)c2)nc2nc(SC)[nH]c(=O)c12	none
CCN(CC)S(=O)(=O)c1cccc(C(=O)N[C@H](C(=O)Nc2nc3ccc(F)cc3s2)C(C)C)c1	none (no result: ROMK primary)
CCN(CC)c1ccc(N=Nc2nn(C)c(C)c2[N+](=O)[O-])cc1	Lmaj promast 53
CCOC(=O)c1ccc2[nH]c3c(c2c1)CCCC3C(=O)OCC (centres undefined)	none (no result: ROMK primary)
CCOC(=O)C(=O)Nc1ccc(S(=O)(=O)N2CCOCC2)cc1OC	none (no result: ROMK primary)
CCOc1ccc(CCNC(=O)c2cc3sccc3n2CC)cc1OCC	none
O=C(O)CC(NC(=O)c1ccccc1NC(=O)c1ccccc1)C(=O)O (centres undefined)	none (no result: ROMK primary)
